Reference: the supplement of paper PMC10849652
Of roughly 7,900 targets only a part is listed; those with a hit were picked by preference. About 0.6% of all pairs of compound and target were hits.

Tests used:
Assay in all cases: log2 fold change, soluble protein after heating vs DMSO (PISA); higher = thermal stabilisation; K562 cells, 10 uM, 30 min; active = over 0.2 and 3.5 SD of the protein, either way, in both replicates (recomputed)
[1] = compound: CC1=C(C=C(C=C1)NC(=O)C2=CC(=CC=C2)C(C)(C)C#N)NC3=CC4=C(C=C3)N=CN(C4=O)C
Procedure, shortened: (§1)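 Aliquots of K562 cells (2×10^6 cells/mL) treated with 10 μM compound for 30 min were heated for 3 min over 48°C-58°C. After pooling and extraction in PBS with 0.5% NP-40 at 4°C, soluble protein from a 21,000xg, 90 min spin was quantified by TMTpro 16plex LC-MS/MS with channel sums equalised. Thermal stability is expressed against control samples, from duplicates, as a log2 fold change.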

[2] = compound: CC1=C(C=C(C=C1)NC(=O)C2=CC(=CC=C2)N(C)C)NC(=O)C3=CC=C(C=C3)O
Procedure, shortened: as §1

[3] = compound: CC1=CC=C(C=C1)SC2=C3C=C(SC3=CN=C2)C(=O)N
Procedure, shortened: as §1

[4] = compound: CC1=NC(=CC=C1)C2=C(N=C(N2)C(C)(C)C)C3=CC4=NC=CN=C4C=C3
Procedure, shortened: as §1

Nexturastat A = compound: CCCCN(Cc1ccc(C(=O)NO)cc1)C(=O)Nc1ccccc1 [Nexturastat A]
Procedure, shortened: as §1

vemurafenib = compound: CCCS(=O)(=O)Nc1ccc(F)c(C(=O)c2c[nH]c3ncc(-c4ccc(Cl)cc4)cc23)c1F [vemurafenib]
Procedure, shortened: as §1

[5] = compound: CCCS(=O)(=O)Nc1ccc(F)c(C(=O)c2c[nH]c3ncc(Cl)cc23)c1F
Procedure, shortened: as §1

[6] = compound: CCCc1cc(C)[nH]c(=O)c1CNC(=O)c1cc(-c2ccnc(N3CCN(C)CC3)c2)cc2c1cnn2C(C)C
Procedure, shortened: as §1

givinostat = compound: CCN(CC)Cc1ccc2cc(COC(=O)Nc3ccc(C(=O)NO)cc3)ccc2c1 [givinostat]
Procedure, shortened: as §1

barasertib = compound: CCN(CCCOc1ccc2c(Nc3cc(CC(=O)Nc4cccc(F)c4)[nH]n3)ncnc2c1)CCOP(=O)(O)O [barasertib]
Procedure, shortened: as §1

[7] = compound: CC[C@@H]1C(=O)N(C)c2cnc(Nc3ccc(C(=O)NC4CCN(C)CC4)cc3OC)nc2N1C1CCCC1
Procedure, shortened: as §1

volasertib = compound: CC[C@@H]1C(=O)N(C)c2cnc(Nc3ccc(C(=O)N[C@H]4CC[C@H](N5CCN(CC6CC6)CC5)CC4)cc3OC)nc2N1C(C)C [volasertib]
Procedure, shortened: as §1

[8] = compound: CC[C@H](C)N1C=C(C2=C(C=C(C=C21)C3=CN=C(C=C3)N4CCNCC4)C(=O)NCC5=C(C=C(NC5=O)C)C)C
Procedure, shortened: as §1

epoxomicin = compound: CC[C@H](C)[C@@H](C(=O)N[C@@H]([C@@H](C)O)C(=O)N[C@@H](CC(C)C)C(=O)[C@]1(CO1)C)NC(=O)[C@H]([C@@H](C)CC)N(C)C(=O)C [epoxomicin]
Procedure, shortened: as §1

[9] = compound: CCn1c(C(=O)N(C2CC2)C2CC2)cc2c3c(ncn3C)c(Nc3cc(C)n(C)n3)nc21
Procedure, shortened: as §1

[10] = compound: CCn1cc(-c2ccnc3[nH]c(-c4cccc(CN(C)C)c4)cc23)c(-c2ccc(NC(=O)N(C)C)cc2)n1
Procedure, shortened: as §1

[11] = compound: CN(C)CC(=O)Nc1ccc2[nH]c(=O)c3ccccc3c2c1
Procedure, shortened: as §1

rosiglitazone = compound: CN(CCOC1=CC=C(C=C1)C[C@H]2C(=O)NC(=O)S2)C3=CC=CC=N3 (racemic) [rosiglitazone]
Procedure, shortened: as §1

[12] = compound: CN1C2=C(C3=C1C(=O)N(N=C3)CC4=CC(=CC=C4)N)SC(=C2)S(=O)C
Procedure, shortened: as §1

[13] = compound: CN1CCC(CNc2ccc3ncc(-c4cccc(OC(F)(F)F)c4)n3n2)CC1
Procedure, shortened: as §1

Measured: log2 fold change

TMEM263 (UniProt Q8WUH6)
active: [7] -0.462 | [13] -1.32
inactive: [1] -0.009 | [2] -0.015 | [3] 0.117 | [4] 0.059 | Nexturastat A -0.02 | vemurafenib -0.051 | [5] 0.128 | [6] -0.138 | givinostat -0.015 | barasertib 0.054 | volasertib -0.5 | [8] -0.03 | epoxomicin 0.005 | [9] -0.004 | [10] -0.105 | [11] 0.024 | rosiglitazone 0.015 | [12] -0.057

UBIAD1 (UniProt Q9Y5Z9)
UniProt Q9Y5Z9, sequence (Q9Y5Z9 whole entry, looked up): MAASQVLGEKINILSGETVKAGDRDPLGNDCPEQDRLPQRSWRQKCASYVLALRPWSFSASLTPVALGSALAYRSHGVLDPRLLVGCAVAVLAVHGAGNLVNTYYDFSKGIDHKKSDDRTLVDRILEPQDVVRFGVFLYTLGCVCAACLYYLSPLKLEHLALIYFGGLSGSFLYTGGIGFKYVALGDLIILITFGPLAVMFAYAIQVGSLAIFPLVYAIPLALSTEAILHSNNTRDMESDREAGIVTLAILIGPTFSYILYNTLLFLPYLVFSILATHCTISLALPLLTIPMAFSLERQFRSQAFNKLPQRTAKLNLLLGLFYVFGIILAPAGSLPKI
inactive: [1] -0.03 | [2] 0.059 | [3] 0.004 | [4] 0.015 | vemurafenib 0.07 | [5] 0.093 | [6] 0.023 | givinostat 0.043 | barasertib 0.023 | [7] -0.008 | volasertib -0.065 | [8] -0.014 | [9] -0.009 | [10] 0.027 | [11] -0.011 | rosiglitazone 0.044 | [12] -0.094 | [13] -0.041

TSPAN13 (UniProt O95857)
UniProt O95857, sequence (O95857 whole entry, looked up): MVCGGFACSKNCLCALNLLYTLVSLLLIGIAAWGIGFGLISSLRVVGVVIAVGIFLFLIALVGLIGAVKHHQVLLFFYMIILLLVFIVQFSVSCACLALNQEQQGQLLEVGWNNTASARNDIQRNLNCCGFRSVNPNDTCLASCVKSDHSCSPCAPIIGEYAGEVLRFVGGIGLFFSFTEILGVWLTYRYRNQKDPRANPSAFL
inactive: [1] 0.111 | [2] -0.078 | [3] 0.161 | Nexturastat A -0.061 | vemurafenib 0.103 | [5] -0.08 | [6] -0.113 | givinostat -0.063 | barasertib -0.041 | volasertib 0.098 | [8] -0.083 | epoxomicin -0.148 | [9] 0.097 | [10] -0.098 | rosiglitazone 0 | [12] -0.036 | [13] -0.003
active: [11] 0.512

VPS37A (UniProt Q8NEZ2)
UniProt Q8NEZ2, sequence (Q8NEZ2 whole entry, looked up): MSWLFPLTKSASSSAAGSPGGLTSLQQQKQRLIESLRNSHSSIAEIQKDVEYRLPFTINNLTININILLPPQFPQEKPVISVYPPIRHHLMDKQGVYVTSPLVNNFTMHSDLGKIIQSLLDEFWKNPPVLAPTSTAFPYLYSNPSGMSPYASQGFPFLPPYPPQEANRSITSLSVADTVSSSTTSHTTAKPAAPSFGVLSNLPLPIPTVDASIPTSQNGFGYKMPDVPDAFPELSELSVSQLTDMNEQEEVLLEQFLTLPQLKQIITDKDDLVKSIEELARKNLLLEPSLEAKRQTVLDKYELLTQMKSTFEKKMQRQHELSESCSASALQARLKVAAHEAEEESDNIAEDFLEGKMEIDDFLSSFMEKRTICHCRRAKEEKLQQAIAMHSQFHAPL
inactive: [1] -0.015 | [2] -0.171 | [3] 0.019 | [4] 0.001 | Nexturastat A -0.048 | vemurafenib 0.128 | [5] 0.054 | [6] 0.014 | givinostat 0.14 | barasertib 0.076 | [8] 0.085 | epoxomicin 0.045 | [9] -0.001 | [10] -0.068 | [11] 0.165 | rosiglitazone 0.021 | [12] 0.025 | [13] 0.054
active: volasertib -0.707

TOMM20 (UniProt Q15388)
UniProt Q15388, sequence (Q15388 whole entry, looked up): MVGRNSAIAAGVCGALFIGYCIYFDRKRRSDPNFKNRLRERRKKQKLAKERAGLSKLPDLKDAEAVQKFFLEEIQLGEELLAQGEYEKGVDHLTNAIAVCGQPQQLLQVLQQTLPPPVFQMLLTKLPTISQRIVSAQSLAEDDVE
inactive: [1] 0.058 | [2] 0.044 | [3] 0.04 | [4] -0.019 | Nexturastat A 0.019 | vemurafenib -0.024 | [5] 0.092 | [6] 0.026 | givinostat 0.011 | barasertib 0.021 | [7] -0.135 | volasertib -0.075 | [8] -0.068 | epoxomicin -0.089 | [9] 0.078 | [10] -0.017 | [11] -0.005 | rosiglitazone -0.022 | [12] -0.033
active: [13] -0.271

TUT4 (UniProt Q5TAX3)
inactive: [1] -0.124 | [2] -0.106 | [3] -0.081 | [4] -0.121 | Nexturastat A 0.449 | vemurafenib -0.129 | [5] -0.008 | [6] -0.124 | givinostat 0.069 | barasertib 0.027 | [7] -0.064 | volasertib -0.229 | [8] -0.15 | epoxomicin -0.219 | [9] -0.041 | [10] 0.046 | [11] 0.018 | rosiglitazone -0.012 | [13] -0.235
active: [12] 0.566

VDAC1 (UniProt P21796)
inactive: [1] -0.025 | [2] 0.02 | [3] 0.025 | [4] 0.012 | Nexturastat A -0.028 | vemurafenib 0.015 | [5] 0.018 | [6] -0.005 | givinostat -0.001 | barasertib -0.017 | [7] 0.019 | volasertib 0.063 | [8] -0.013 | epoxomicin 0.012 | [9] 0.023 | [10] -0.009 | [11] -0.005 | [12] -0.022 | [13] 0.055

VPS8 (UniProt Q8N3P4)
inactive: [1] -0.011 | [2] -0.003 | [3] -0.034 | [4] 0.058 | Nexturastat A 0.032 | vemurafenib 0.048 | [5] 0.126 | [6] -0.04 | givinostat 0.014 | barasertib 0.028 | [7] -0.087 | [8] 0.079 | epoxomicin -0.015 | [9] -0.068 | [10] -0.038 | [11] 0.001 | rosiglitazone 0.118 | [12] -0.023
active: volasertib -0.647 | [13] -0.332

UBA52 (UniProt P62987)
inactive: [1] -0.046 | [2] 0.024 | [3] -0.107 | [4] -0.16 | Nexturastat A 0.281 | vemurafenib -0.212 | [5] -0.165 | [6] 0.205 | givinostat -0.06 | barasertib 0.044 | [7] 0.227 | volasertib 0.572 | epoxomicin -0.29 | [9] 0.071 | [10] 0.351 | [11] -0.256 | rosiglitazone -0.151 | [13] 0.369

TXNL4B (UniProt Q9NX01)
UniProt Q9NX01, sequence (Q9NX01 whole entry, looked up): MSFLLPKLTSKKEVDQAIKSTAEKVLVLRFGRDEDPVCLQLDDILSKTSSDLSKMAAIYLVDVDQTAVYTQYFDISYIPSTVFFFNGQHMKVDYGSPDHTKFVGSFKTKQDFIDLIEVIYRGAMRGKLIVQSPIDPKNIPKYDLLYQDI
inactive: [1] -0.037 | [2] -0.088 | [3] -0.002 | [4] -0.04 | [5] 0.024 | [6] -0.06 | givinostat 0.014 | barasertib 0.306 | [7] 0.075 | volasertib -0.111 | [8] -0.036 | [9] -0.015 | [10] -0.069 | [11] 0.186 | rosiglitazone 0.056 | [12] 0.051 | [13] -0.053
active: vemurafenib 0.453

TMEM128 (UniProt Q5BJH2)
UniProt Q5BJH2, sequence (Q5BJH2 whole entry, looked up): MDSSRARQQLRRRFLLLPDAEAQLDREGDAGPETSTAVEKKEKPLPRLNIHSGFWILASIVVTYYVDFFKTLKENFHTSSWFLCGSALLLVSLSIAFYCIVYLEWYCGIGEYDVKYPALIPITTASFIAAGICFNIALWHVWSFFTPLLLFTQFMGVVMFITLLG
inactive: [1] -0.023 | [2] -0.006 | [3] -0.005 | [4] -0.054 | Nexturastat A 0.021 | vemurafenib -0.279 | [5] 0.052 | givinostat 0.249 | barasertib -0.004 | [7] -0.076 | volasertib -0.005 | [8] 0.015 | epoxomicin 0.003 | [9] 0.006 | [11] 0.149 | rosiglitazone 0.032 | [12] -0.033

UBC (UniProt P0CG48)
UniProt P0CG48, sequence (P0CG48 whole entry, looked up): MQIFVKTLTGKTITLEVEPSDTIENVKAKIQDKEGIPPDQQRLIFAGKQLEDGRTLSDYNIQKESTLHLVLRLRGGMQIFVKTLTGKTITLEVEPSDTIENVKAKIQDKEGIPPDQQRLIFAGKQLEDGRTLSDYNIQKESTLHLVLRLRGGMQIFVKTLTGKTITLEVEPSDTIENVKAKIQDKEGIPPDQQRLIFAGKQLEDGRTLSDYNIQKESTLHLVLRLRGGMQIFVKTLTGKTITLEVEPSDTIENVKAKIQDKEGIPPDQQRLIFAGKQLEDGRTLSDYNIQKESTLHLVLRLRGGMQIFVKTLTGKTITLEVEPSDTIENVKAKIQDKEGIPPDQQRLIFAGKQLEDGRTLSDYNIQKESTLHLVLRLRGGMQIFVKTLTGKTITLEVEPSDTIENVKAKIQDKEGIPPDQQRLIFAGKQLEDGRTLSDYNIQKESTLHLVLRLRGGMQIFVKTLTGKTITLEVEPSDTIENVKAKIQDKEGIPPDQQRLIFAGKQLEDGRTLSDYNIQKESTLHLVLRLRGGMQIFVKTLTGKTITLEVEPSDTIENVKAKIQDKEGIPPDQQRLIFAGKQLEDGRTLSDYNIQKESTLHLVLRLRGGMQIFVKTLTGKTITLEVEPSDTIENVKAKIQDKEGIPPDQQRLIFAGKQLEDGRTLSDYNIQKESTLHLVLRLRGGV
active: epoxomicin 0.401
inactive: [1] 0.007 | [2] -0.091 | [3] -0.001 | [4] -0.032 | Nexturastat A 0.151 | vemurafenib -0.016 | [5] -0.08 | [6] -0.017 | givinostat 0.028 | barasertib -0.018 | [7] 0.065 | volasertib 0.087 | [8] 0.015 | [9] 0.026 | [10] 0.024 | [11] 0.003 | rosiglitazone 0.003 | [12] -0.023 | [13] 0.158

WEE1 (UniProt P30291)
UniProt P30291, sequence (P30291 whole entry, looked up): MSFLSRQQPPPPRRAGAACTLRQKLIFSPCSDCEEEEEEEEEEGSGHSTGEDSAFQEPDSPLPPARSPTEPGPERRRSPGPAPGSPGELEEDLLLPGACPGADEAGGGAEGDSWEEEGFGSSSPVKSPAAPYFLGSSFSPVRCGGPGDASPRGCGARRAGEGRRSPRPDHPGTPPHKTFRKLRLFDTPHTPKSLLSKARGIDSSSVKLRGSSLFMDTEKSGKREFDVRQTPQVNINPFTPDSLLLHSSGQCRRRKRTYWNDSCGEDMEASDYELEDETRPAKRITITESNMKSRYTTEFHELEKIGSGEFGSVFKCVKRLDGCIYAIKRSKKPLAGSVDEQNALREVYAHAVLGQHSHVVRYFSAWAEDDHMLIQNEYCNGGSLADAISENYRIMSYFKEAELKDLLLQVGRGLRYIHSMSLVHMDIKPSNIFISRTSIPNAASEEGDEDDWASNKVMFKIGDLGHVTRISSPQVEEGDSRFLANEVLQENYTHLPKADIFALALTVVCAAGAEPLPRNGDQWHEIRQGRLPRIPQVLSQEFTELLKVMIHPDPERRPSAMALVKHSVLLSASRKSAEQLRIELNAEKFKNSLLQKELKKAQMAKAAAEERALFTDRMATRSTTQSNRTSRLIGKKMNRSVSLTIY
inactive: [1] -0.037 | [2] 0.02 | [3] -0.304 | [4] -0.046 | Nexturastat A 0.322 | vemurafenib 0 | [5] 0 | [6] -0.137 | givinostat 0.037 | barasertib -0.005 | volasertib 0.07 | [8] -0.028 | epoxomicin 0.203 | [9] 0.003 | [10] -0.209 | [11] -0.103 | rosiglitazone 0.072 | [12] 0.046 | [13] 0.195

TRIM4 (UniProt Q9C037)
UniProt Q9C037, sequence (Q9C037 whole entry, looked up): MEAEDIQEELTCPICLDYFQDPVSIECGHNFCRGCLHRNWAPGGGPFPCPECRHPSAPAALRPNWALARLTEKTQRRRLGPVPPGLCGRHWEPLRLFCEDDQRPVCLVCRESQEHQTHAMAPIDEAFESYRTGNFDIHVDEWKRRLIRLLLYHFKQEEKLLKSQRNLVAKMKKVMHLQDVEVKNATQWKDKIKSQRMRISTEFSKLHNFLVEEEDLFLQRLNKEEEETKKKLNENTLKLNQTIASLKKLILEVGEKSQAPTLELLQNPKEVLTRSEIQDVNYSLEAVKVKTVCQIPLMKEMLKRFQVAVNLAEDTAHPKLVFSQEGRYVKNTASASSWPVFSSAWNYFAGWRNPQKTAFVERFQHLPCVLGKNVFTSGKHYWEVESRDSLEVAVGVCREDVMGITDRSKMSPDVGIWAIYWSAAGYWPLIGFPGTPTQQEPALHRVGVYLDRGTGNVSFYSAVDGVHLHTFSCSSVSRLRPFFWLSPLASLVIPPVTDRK
inactive: [1] -0.031 | [2] 0.023 | [3] -0.029 | [4] -0.076 | Nexturastat A 0.1 | vemurafenib -0.297 | [5] -0.041 | [6] 0.046 | givinostat -0.086 | barasertib 0.011 | [7] 0.01 | volasertib -0.042 | [8] 0.178 | epoxomicin 0.111 | [9] 0.063 | [10] -0.069 | [11] 0.03 | rosiglitazone 0.021 | [13] 0.294

UBE3B (UniProt Q7Z3V4)
inactive: [1] 0.142 | [2] 0.086 | [3] -0.03 | [4] 0.007 | Nexturastat A 0.014 | [5] -0.099 | barasertib -0.057 | [8] 0.088 | epoxomicin -0.023 | rosiglitazone 0.179 | [12] -0.007
active: volasertib -0.554

WASHC2A (UniProt Q641Q2)
UniProt Q641Q2, sequence (Q641Q2 whole entry, looked up): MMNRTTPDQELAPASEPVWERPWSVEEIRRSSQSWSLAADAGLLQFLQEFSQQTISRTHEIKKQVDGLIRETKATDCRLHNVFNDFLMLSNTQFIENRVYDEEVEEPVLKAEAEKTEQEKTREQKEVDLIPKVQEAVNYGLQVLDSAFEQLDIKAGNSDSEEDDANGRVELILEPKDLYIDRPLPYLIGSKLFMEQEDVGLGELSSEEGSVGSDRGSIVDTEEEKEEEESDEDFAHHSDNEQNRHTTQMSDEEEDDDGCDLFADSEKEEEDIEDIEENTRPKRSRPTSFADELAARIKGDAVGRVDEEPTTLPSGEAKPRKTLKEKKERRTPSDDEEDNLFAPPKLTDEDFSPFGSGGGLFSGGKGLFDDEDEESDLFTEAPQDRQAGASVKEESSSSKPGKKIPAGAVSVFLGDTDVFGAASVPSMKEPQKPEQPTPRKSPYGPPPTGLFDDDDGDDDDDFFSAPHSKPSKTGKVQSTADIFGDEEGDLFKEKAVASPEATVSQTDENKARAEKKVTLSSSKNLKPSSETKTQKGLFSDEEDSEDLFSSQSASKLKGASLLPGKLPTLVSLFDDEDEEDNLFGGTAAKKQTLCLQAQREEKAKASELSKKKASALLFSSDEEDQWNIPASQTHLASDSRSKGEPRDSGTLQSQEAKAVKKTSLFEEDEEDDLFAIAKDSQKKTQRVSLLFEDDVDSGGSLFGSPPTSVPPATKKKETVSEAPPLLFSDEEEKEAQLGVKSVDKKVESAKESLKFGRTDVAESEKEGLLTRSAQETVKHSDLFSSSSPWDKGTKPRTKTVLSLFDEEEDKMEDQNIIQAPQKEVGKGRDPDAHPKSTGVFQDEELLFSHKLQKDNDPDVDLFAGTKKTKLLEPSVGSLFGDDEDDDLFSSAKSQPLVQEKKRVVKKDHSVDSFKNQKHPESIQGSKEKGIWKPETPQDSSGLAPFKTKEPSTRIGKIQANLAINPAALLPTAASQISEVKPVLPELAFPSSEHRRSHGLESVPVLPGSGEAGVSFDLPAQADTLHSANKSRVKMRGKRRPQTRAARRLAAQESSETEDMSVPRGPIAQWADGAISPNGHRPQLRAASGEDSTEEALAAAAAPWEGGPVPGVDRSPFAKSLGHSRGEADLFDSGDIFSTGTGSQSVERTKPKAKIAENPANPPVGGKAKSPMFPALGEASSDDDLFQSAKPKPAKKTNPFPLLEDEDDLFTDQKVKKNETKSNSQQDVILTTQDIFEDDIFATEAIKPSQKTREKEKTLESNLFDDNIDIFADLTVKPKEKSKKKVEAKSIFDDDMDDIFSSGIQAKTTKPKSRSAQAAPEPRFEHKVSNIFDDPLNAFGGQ
inactive: [1] -0.053 | [2] -0.012 | [3] -0.039 | [4] -0.014 | Nexturastat A 0.004 | vemurafenib -0.041 | [5] -0.005 | [6] 0.085 | givinostat 0.004 | barasertib 0.032 | [7] -0.058 | volasertib -0.15 | [8] 0.026 | epoxomicin 0.022 | [9] 0.018 | [10] 0.052 | [11] -0.046 | rosiglitazone -0.004 | [12] 0.037 | [13] -0.18

TMEM9B (UniProt Q9NQ34)
UniProt Q9NQ34, sequence (Q9NQ34 whole entry, looked up): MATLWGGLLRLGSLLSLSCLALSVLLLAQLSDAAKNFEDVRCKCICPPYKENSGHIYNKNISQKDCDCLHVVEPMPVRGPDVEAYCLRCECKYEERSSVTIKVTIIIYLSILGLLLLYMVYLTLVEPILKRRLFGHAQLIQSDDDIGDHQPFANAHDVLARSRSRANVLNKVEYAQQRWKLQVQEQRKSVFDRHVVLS
inactive: [1] -0.068 | [2] 0.042 | [3] 0.105 | [4] 0.01 | Nexturastat A -0.055 | vemurafenib 0.013 | [5] 0.064 | [6] 0.006 | givinostat -0.023 | barasertib -0.015 | [7] 0.035 | volasertib -0.192 | [8] -0.011 | epoxomicin 0.109 | [9] 0.035 | [10] 0.049 | [11] -0.023 | rosiglitazone 0.037 | [13] -0.054
